Values joined by “and” are separate entries in the source; they are usually repeats but may differ in a detail not shown here. Identical values can stand only once. Results filed as inconclusive are left out. Active and inactive are the calls of the source. Unless noted, calls come from the whole dose curve; as a rule, active = well fitted curve in the direction sought with a large enough effect; inconclusive = small, poorly fitted or top-dose-only effect, or another doubt; inactive = no such curve, though single readings can be large; an effect the other way counts as inactive or inconclusive.
What was measured:
[1] = target: ATP-dependent 6-phosphofructokinase (Trypanosoma brucei brucei) (UniProt O15648); test: qHTS Assay to Find Inhibitors of T. brucei phosphofructokinase: hit validation (AID 492961); note: potency is the fitted concentration of half-maximal effect
Sequence of ATP-dependent 6-phosphofructokinase (Trypanosoma brucei brucei) (O15648 whole entry, looked up): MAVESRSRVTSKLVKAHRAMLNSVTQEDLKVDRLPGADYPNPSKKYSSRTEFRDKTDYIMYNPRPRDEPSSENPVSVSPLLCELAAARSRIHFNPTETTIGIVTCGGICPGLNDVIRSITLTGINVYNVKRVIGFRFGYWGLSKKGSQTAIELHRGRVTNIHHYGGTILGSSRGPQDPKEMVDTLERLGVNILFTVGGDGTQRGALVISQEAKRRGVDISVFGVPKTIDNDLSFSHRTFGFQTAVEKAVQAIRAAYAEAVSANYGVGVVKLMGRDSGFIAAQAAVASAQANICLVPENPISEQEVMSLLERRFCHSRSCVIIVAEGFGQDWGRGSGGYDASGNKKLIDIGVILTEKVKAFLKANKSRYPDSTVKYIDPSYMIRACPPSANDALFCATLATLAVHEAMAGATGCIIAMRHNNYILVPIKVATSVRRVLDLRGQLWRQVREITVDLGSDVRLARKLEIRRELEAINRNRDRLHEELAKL
Procedure, shortened: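 PFK 1.25 nM, F6P 0.5 mM, ATP 0.1 mM, MgCl2 5 mM, 0.1 M TEA pH 8.0, Tween20 0.01%, BSA 0.1%; 45 min RT. ADP-Glo two-step detection, luminescence. qHTS titration; curve fitting with curve-class categorization.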

[2] = target: Ubiquitin carboxyl-terminal hydrolase 1 (Homo sapiens) (UniProt O94782); test: Inhibitors of USP1/UAF1: Pilot qHTS (AID 504865); note: potency is the fitted concentration of half-maximal effect; nearly all actives have a fitted effect of over 35% in size
Sequence of Ubiquitin carboxyl-terminal hydrolase 1 (Homo sapiens) (O94782 whole entry, looked up): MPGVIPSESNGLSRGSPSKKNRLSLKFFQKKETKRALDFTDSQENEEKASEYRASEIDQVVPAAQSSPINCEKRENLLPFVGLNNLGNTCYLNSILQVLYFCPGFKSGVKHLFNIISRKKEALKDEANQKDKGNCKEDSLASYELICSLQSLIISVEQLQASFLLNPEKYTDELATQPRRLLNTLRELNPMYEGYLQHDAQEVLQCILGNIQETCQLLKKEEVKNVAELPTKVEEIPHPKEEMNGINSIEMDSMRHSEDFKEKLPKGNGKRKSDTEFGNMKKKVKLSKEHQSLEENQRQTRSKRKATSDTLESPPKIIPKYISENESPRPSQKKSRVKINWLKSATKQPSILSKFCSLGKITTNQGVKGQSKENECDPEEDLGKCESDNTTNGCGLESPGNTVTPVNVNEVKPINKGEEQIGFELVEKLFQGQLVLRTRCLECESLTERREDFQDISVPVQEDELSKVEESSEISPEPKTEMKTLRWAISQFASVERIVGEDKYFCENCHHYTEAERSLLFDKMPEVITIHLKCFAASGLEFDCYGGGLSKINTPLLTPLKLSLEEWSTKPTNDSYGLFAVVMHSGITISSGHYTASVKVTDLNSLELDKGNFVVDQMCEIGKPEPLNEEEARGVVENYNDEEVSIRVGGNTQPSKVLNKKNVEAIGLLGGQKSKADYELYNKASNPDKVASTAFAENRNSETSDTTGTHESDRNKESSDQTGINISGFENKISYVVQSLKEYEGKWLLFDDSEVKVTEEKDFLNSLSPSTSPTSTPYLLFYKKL
Procedure, shortened: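 USP1/UAF1 complex (1nM) preincubated with compound 15 min at room temperature, then Ub-Rho substrate (150nM final) added. Fluorescence read kinetically at 480/540 nm, 6 reads every 60 seconds. Buffer: 50mM HEPES pH 7.8, 0.5mM EDTA, 0.1 mg/ml BSA, 1mM TCEP, 0.01% Tween-20.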

[3] = target: Luciferin 4-monooxygenase (Photinus pyralis) (UniProt P08659); test: Biochemical firefly luciferase enzyme assay for NPC (AID 624030); note: nearly all actives have a fitted effect of over 70% in size; note: potency is the fitted concentration of half-maximal effect;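 for activity change, negative = inhibition: purified P. pyralis luciferase at 10 nM with luciferin and ATP substrate; 0% = DMSO and -100% = full luciferase inhibition by PTC124 control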
Sequence of Luciferin 4-monooxygenase (Photinus pyralis) (P08659 whole entry, looked up): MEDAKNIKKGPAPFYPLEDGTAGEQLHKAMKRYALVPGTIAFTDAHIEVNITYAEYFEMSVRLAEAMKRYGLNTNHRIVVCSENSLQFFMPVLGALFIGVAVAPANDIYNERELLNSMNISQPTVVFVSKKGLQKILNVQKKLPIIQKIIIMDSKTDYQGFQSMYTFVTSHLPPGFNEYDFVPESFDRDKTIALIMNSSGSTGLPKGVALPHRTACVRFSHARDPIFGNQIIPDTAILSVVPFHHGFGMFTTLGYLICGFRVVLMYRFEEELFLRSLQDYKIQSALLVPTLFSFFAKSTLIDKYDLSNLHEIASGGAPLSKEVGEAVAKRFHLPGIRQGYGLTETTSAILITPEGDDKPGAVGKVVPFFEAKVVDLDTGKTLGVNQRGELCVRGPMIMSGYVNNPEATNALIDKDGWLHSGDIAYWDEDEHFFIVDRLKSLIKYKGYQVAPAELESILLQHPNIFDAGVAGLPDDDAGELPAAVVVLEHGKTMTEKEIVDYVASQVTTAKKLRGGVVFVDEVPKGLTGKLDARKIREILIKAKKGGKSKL
Procedure, shortened: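 Counter-screen for direct inhibition of the luciferase enzyme by approved-drug library compounds, run at 10 nM enzyme in 50 mM Tris acetate (final). Luminescence was read within 5 min of enzyme-buffer addition and normalized to PTC124 versus DMSO (0%).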

[4] = S16 Schwann cell viability assay (CellTiter-Glo assay) (AID 624031); note: potency is the fitted concentration of half-maximal effect; nearly all actives have a fitted effect of over 70% in size
Procedure, shortened: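 Untransfected S16 rat Schwann cells; compound 24 h, 37 °C/5% CO2; CellTiter-Glo ATP luminescence. % activity vs no-cell wells and DMSO controls (0%); concentration-effect curves classed by r2, response magnitude, activity.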

[5] = S16 Schwann cell PMP22 intronic element firefly luciferase assay (AID 624032); note: potency is the fitted concentration of half-maximal effect; nearly all actives have a fitted effect of over 30% in size
Procedure, shortened: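 Rat S16 Schwann cells stably carrying a PMP22 intronic element-driven Fluc reporter were seeded overnight, then exposed to compounds for 24 h at 37 °C. Luminescence was normalized to PTC124 (positive control) and DMSO (0% activity).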

[6] = S16 Schwann cell PMP22 intronic element beta-lactamase assay (AID 624044; calls by dose curve; note: potency is the fitted concentration of half-maximal effect; nearly all actives have a fitted effect of over 15% in size)
Procedure, shortened: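 Beta-lactamase reporter under a PMP22 intronic regulatory element in stable S16 rat Schwann cells; 24 h compound exposure. 460 nm blue signal normalized between DMSO (0%) and potassium clavulanate, with 535 nm FRET tracking viability; curves classed by r2 and response.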

[7] = qHTS Assay for Identifying Gametocytocidal Compounds (AID 743244); note: potency is the fitted concentration of half-maximal effect;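 for max response: % is set by controls: 0 for no effect and ±100 for the full control effect; actives lower the fluorescent signal which means gametocytes are killed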; settings: P. falciparum 3D7 stage III-V gametocytes, alamarBlue, 72 h; max response: stronger effect = lower value
Procedure, shortened: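 P. falciparum 3D7 stage III–V gametocytes (20,000 cells/well) were exposed to compounds for 72 h at 37 °C, 5% CO2. AlamarBlue was then added for 24 h; decreased resorufin fluorescence (Ex 525/Em 598 nm) indicated loss of viability.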

[8] = P-glycoprotein substrates identified in KB-8-5-11 adenocarcinoma cell line, qHTS therapeutic library screen (AID 1346987); note: nearly all actives have a fitted effect of over 65% in size; note: potency is the fitted concentration of half-maximal effect
Procedure, shortened: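 Luminescence from CellTiter-Glo, read 5 min after addition, quantified survival of KB-8-5-11 (P-gp-overexpressing) cells exposed to compounds for 72 h. AC50 was derived from concentration-response curves.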

[9] = test system: 3D7; test: qHTS profiling for inhibitors of Plasmodium falciparum proliferation (AID 504749); note: potency is the fitted concentration of half-maximal effect; nearly all actives have a fitted effect of over 60% in size; settings: P. falciparum in erythrocytes, SYBR Green DNA, 72 h; series mostly up to 28.7 µM
Procedure, shortened: (§1)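 Quantitative HTS: compounds pinned into medium, infected erythrocytes added (0.3% parasitemia, 2.5% hematocrit), 72 h culture at 37 C under 5% CO2. Saponin/Triton lysis with SYBR Green I, overnight RT, then fluorescence read.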

[10] = test system: 7G8; test: as above; settings: P. falciparum in erythrocytes, SYBR Green DNA, 72 h; series mostly up to 28.7 µM
Procedure, shortened: as §1

[11] = test system: AA1029; test: as above; settings: P. falciparum in erythrocytes, SYBR Green DNA, 72 h; series mostly up to 28.7 µM
Procedure, shortened: as §1

[12] = test system: CP211; test: as above; settings: P. falciparum in erythrocytes, SYBR Green DNA, 72 h; series mostly up to 28.7 µM
Procedure, shortened: as §1

[13] = test system: CP217; test: as above; settings: P. falciparum in erythrocytes, SYBR Green DNA, 72 h; series mostly up to 28.7 µM
Procedure, shortened: as §1

[14] = test system: CP238; test: as above; settings: P. falciparum in erythrocytes, SYBR Green DNA, 72 h; series mostly up to 28.7 µM
Procedure, shortened: as §1

[15] = test system: CP247; test: as above; settings: P. falciparum in erythrocytes, SYBR Green DNA, 72 h; series mostly up to 28.7 µM
Procedure, shortened: as §1

[16] = test system: CP269; test: as above; settings: P. falciparum in erythrocytes, SYBR Green DNA, 72 h; series mostly up to 28.7 µM
Procedure, shortened: as §1

[17] = test system: CP286; test: as above; settings: P. falciparum in erythrocytes, SYBR Green DNA, 72 h; series mostly up to 28.7 µM
Procedure, shortened: as §1

[18] = test system: DFO2036; test: as above; settings: P. falciparum in erythrocytes, SYBR Green DNA, 72 h; series mostly up to 28.7 µM
Procedure, shortened: as §1

[19] = test system: DIV14; test: as above; settings: P. falciparum in erythrocytes, SYBR Green DNA, 72 h; series mostly up to 28.7 µM
Procedure, shortened: as §1

[20] = test system: DIV17; test: as above; settings: P. falciparum in erythrocytes, SYBR Green DNA, 72 h; series mostly up to 28.7 µM
Procedure, shortened: as §1

[21] = test system: Dd2; test: as above; settings: P. falciparum in erythrocytes, SYBR Green DNA, 72 h; series mostly up to 28.7 µM
Procedure, shortened: as §1

[22] = test system: ECU; test: as above; settings: P. falciparum in erythrocytes, SYBR Green DNA, 72 h; series mostly up to 28.7 µM
Procedure, shortened: as §1

[23] = test system: FAB9; test: as above; settings: P. falciparum in erythrocytes, SYBR Green DNA, 72 h; series mostly up to 28.7 µM
Procedure, shortened: as §1

[24] = test system: GB4; test: as above; settings: P. falciparum in erythrocytes, SYBR Green DNA, 72 h; series mostly up to 28.7 µM
Procedure, shortened: as §1

[25] = test system: HB3; test: as above; settings: P. falciparum in erythrocytes, SYBR Green DNA, 72 h; series mostly up to 28.7 µM
Procedure, shortened: as §1

[26] = test system: ICS; test: as above; settings: P. falciparum in erythrocytes, SYBR Green DNA, 72 h; series mostly up to 28.7 µM
Procedure, shortened: as §1

[27] = test system: N140; test: as above; settings: P. falciparum in erythrocytes, SYBR Green DNA, 72 h; series mostly up to 28.7 µM
Procedure, shortened: as §1

[28] = test system: P93_24; test: as above; settings: P. falciparum in erythrocytes, SYBR Green DNA, 72 h; series mostly up to 28.7 µM
Procedure, shortened: as §1

[29] = test system: PAD; test: as above; settings: P. falciparum in erythrocytes, SYBR Green DNA, 72 h; series mostly up to 28.7 µM
Procedure, shortened: as §1

[30] = test system: TAB109; test: as above; settings: P. falciparum in erythrocytes, SYBR Green DNA, 72 h; series mostly up to 28.7 µM
Procedure, shortened: as §1

[31] = test system: TAB165; test: as above; settings: P. falciparum in erythrocytes, SYBR Green DNA, 72 h; series mostly up to 28.7 µM
Procedure, shortened: as §1

[32] = test system: W2; test: as above; settings: P. falciparum in erythrocytes, SYBR Green DNA, 72 h; series mostly up to 28.7 µM
Procedure, shortened: as §1

[33] = test system: KB-3-1; test: Cytotoxic Profiling of Annotated Libraries Using Quantitative High-Throughput Screening (AID 1296008); settings: Five cell lines viability, CellTiter-Glo ATP luminescence, 48-72 h; max response: stronger effect = lower value; note: nearly all actives have a fitted effect of over 60% in size; note: potency is the fitted concentration of half-maximal effect; for max response: % is set by controls: 0 for no effect and ±100 for the full control effect
Procedure, shortened: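 Compounds were pin-transferred onto cells and incubated 48 or 72 hr at 37 degree Celsius, 95% humidity. CellTiter-Glo was added, plates sat 10 min at room temperature, then ATP-coupled luminescence was imaged as the viability read-out.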

[34] = test system: astro; test: Drug repurposing screens with cells derived from glioblastoma tumor samples (AID 1345199); settings: viability, ATP luminescence, 48 h; series mostly up to 45.9 µM; note: nearly all actives have a fitted effect of over 40% in size; note: potency is the fitted concentration of half-maximal effect
Procedure, shortened: (§2)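 Primary testing used CD133+ neurospheres from four GBM patients, seven concentrations, 48 h exposure and ATP-based viability; confirmation added three slower-growing patient lines.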

[35] = Primary qHTS for Huh7 cytotoxicity: counterscreen for inhibitors of MERS-S pseudotyped particle cell entry (AID 1479147; calls by dose curve; note: % is set by controls: 0 for no effect and ±100 for the full control effect); settings: outcome: dose series up to 57.1 µM unless noted
[36] = Primary qHTS for inhibitors of MERS-S pseudo-typed particle cell entry (AID 1479149; calls by dose curve; note: nearly all actives have a fitted effect of over 60% in size; for activity change, negative = inhibition: % is set by controls: 0 for no effect and ±100 for the full control effect)
[37] = Primary qHTS for Vero E6 cytotoxicity: counterscreen for inhibitors of SARS-S pseudo-typed particle cell entry (AID 1479150; calls by dose curve); settings: outcome: dose series up to 57.1 µM unless noted
[38] = Cytotoxicity counterscreen for inhibitors of SARS-CoV-2 cell entry (AID 1645845; calls by dose curve; note: % is set by controls: 0 for no effect and ±100 for the full control effect; nearly all actives have a fitted effect of over 50% in size)
Procedure, shortened: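 After a 15 min room-temperature ATPLite 1step step, luminescence reflected ATP remaining in HEK293-ACE2 cells exposed to compound for 1 h plus 48 h at 37 C, with percent activity set by cell and no-cell controls.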

[39] = Primary qHTS to identify inhibitors of SARS-CoV-2 cell entry (AID 1645846; calls by dose curve; note: nearly all actives have a fitted effect of over 45% in size); settings: activity change, negative = inhibition: at 57.1 µM (top of the series) unless noted
Procedure, shortened: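 Luminescence readout (Bright-Glo luciferase) 48 h after pseudoparticle addition. HEK293-ACE2 cells, 1500/well; compound pre-incubation 1 h; Normalized to spike PP and bald PP.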

[40] = target: Glutathione peroxidase 1 (Homo sapiens) (UniProt P07203); test: Primary qHTS Assay for Inhibitors of Recombinant Selenoprotein Glutathione Peroxidase 1 (GPX1) (AID 1845191); note: nearly all actives have a fitted effect of over 65% in size
Sequence of Glutathione peroxidase 1 (Homo sapiens) (P07203 whole entry, looked up): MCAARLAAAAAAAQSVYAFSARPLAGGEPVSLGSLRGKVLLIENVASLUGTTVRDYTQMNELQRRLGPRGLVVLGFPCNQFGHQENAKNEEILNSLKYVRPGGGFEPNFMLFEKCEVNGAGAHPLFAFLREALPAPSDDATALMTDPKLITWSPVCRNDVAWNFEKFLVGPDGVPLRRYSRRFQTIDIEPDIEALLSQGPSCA
Procedure, shortened: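 GPX1 10 nM, GR 100 nM, GSH 1 mM, NADPH 0.5 mM, CHP 0.5 mM (final). 30-min cpd preincubation, RT. Ex340/Em450 read t=0, t=15 min.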

[41] = target: Phospholipid hydroperoxide glutathione peroxidase GPX4 (Homo sapiens) (UniProt P36969); test: Primary qHTS Assay for Inhibitors of Recombinant Selenoprotein Glutathione Peroxidase 4 (GPX4) (AID 1845192); note: nearly all actives have a fitted effect of over 65% in size; for activity change, negative = inhibition: % is set by controls: 0 for no effect and ±100 for the full control effect
Sequence of Phospholipid hydroperoxide glutathione peroxidase GPX4 (Homo sapiens) (P36969 whole entry, looked up): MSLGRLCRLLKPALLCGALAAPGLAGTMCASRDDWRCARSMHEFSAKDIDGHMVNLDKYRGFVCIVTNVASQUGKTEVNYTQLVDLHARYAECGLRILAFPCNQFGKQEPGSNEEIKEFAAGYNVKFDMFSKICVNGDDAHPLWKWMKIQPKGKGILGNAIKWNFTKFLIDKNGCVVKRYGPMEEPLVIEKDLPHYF
Procedure, shortened: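 qHTS, GR-coupled: GPX4 200 nM + cpd 30 min RT → GSH 1 mM, NADPH 0.5 mM, GR 100 nM → CHP 0.5 mM start; fluor 340/450 at t0 and t15 min; no-enzyme wells as control.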

[42] = Drug repurposing screens with cells derived from glioblastoma tumor samples (AID 1345199); settings: GBM patient neurospheres viability, ATP luminescence, 48 h; Potency: tumour line A; series mostly up to 45.9 µM; note: nearly all actives have a fitted effect of over 40% in size; note: potency is the fitted concentration of half-maximal effect
Procedure, shortened: as §2

Oc1cc[c]([Hg][Cl])cc1
active: Potency [1] 2.82 µM | Potency [2] 50.1 µM | Potency [3] 8.09 µM and 9.07 µM | Potency [4] 1.14 µM | Potency [5] 0.907 µM | Potency [6] 2.24 µM | Potency [7] 3.55 µM and 2.82 µM | Potency [8] 5.8 µM and 6.51 µM | Potency [9] 8.91 µM | Potency [10] 3.16 µM | Potency [11] 11.2 µM | Potency [12] 10.7 µM | Potency [13] 8.91 µM | Potency [14] 10 µM | Potency [15] 5.01 µM | Potency [16] 8.49 µM | Potency [17] 10 µM | Potency [18] 8.91 µM | Potency [19] 7.57 µM | Potency [20] 6.75 µM | Potency [21] 11.2 µM | Potency [22] 10 µM | Potency [23] 10 µM | Potency [24] 6.75 µM | Potency [25] 11.2 µM | Potency [26] 7.94 µM | Potency [27] 6.31 µM | Potency [28] 11.2 µM | Potency [29] 11.2 µM | Potency [30] 7.08 µM | Potency [31] 10 µM | Potency [32] 5.36 µM | Potency [33] 6.51 µM | Potency [34] 3.16 µM and 5.62 µM

CCOC(=O)C1(c2ccccc2)CCCN(C)CC1 (configuration not stated)
inactive: Potency [3] | max response [7] 9.62% | outcome [35] | Potency [36] | outcome [37] | Potency [38] | Potency [40] | Potency [41] | max response [33] -5.26% | Potency [42] | Potency [34]
-23.2%: activity change, negative = inhibition [39]

CN[C@@]1(c2ccccc2Cl)CCCCC1=O
inactive: max response [7] 0.413% | Potency [8] | max response [33] -16.7% | Potency [42] | Potency [34]

O=C(O)CCCO
inactive: Potency [3] | max response [7] 2.34% | Potency [8] | max response [33] 4.02% | Potency [42] | Potency [34]

COc1cc(C[C@H](C)N)c(OC)cc1C
inactive: max response [7] -10.7% | Potency [8] | max response [33] -5.3% | Potency [42] | Potency [34]

O=P1(N(CCCl)CCCl)NC(OO)CCO1 (configuration not stated)
inactive: Potency [3] | max response [7] -1.64% | Potency [8] | max response [33] 2.7% | Potency [42] | Potency [34]

CCC(=O)O[C@H]1[C@@H](N2CCCCC2)C[C@H]2[C@@H]3CC[C@H]4C[C@H](OC(C)=O)[C@@H](N5CCCCC5)C[C@]4(C)[C@H]3CC[C@@]21C
inactive: max response [33] -10.6% | Potency [34]

CNC(C)CC1CCCCC1 (configuration not stated)
-28.6% [at 85.7 µM]: activity change, negative = inhibition [39]
inactive: Potency [3] | max response [7] -3.52% | outcome [35] | Potency [36] | outcome [37] inactive [at 85.7 µM] | Potency [38] | Potency [40] | Potency [41] | max response [33] -19.8% | Potency [42] | Potency [34]

C[C@@H](N)C(=O)c1ccccc1
inactive: max response [7] -12.7% | Potency [8] | max response [33] 2.24% | Potency [42] | Potency [34]
